Experimental data as given in PubChem BioAssay (NCI).
Compounds without any hit were thinned out: in the full panel of roughly 83,000, 20% have a hit.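 96-well plates, one dose, 48 hours. Percent growth reported; active if below 10.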 Unmarked numbers belong to inactive results. Calls of active or inactive are those of the source.

Columns and labels:
Assay in all cases: NCI-60 one-dose screen, 48 h (100 = growth as untreated, 0 = no growth, -100 = all killed)
Details in all cases: 10 µM unless noted
SK-MEL-2 melanoma = system: SK-MEL-2 melanoma
EKVX NSCLC = system: EKVX NSCLC
SN12C renal = system: SN12C renal
UO-31 renal = system: UO-31 renal
TK-10 renal = system: TK-10 renal
ACHN renal = system: ACHN renal
CAKI-1 renal = system: CAKI-1 renal
A498 renal = system: A498 renal
CCRF-CEM leukemia = system: CCRF-CEM leukemia
MOLT-4 leukemia = system: MOLT-4 leukemia
SR leukemia = system: SR leukemia
OVCAR-8 ovarian = system: OVCAR-8 ovarian
OVCAR-5 ovarian = system: OVCAR-5 ovarian
OVCAR-4 ovarian = system: OVCAR-4 ovarian
SK-OV-3 ovarian = system: SK-OV-3 ovarian
IGROV1 ovarian = system: IGROV1 ovarian
OVCAR-3 ovarian = system: OVCAR-3 ovarian
HS 578T breast = system: HS 578T breast
NCI/ADR-RES ovarian = system: NCI/ADR-RES ovarian

Compound	growth (SK-MEL-2 melanoma)	growth (EKVX NSCLC)	growth (SN12C renal)	growth (UO-31 renal)	growth (TK-10 renal)	growth (ACHN renal)	growth (CAKI-1 renal)	growth (A498 renal)	growth (CCRF-CEM leukemia)	growth (MOLT-4 leukemia)	growth (SR leukemia)	growth (OVCAR-8 ovarian)	growth (OVCAR-5 ovarian)	growth (OVCAR-4 ovarian)	growth (SK-OV-3 ovarian)	growth (IGROV1 ovarian)	growth (OVCAR-3 ovarian)	growth (HS 578T breast)	growth (NCI/ADR-RES ovarian)
C/C(=C(/c1ccccc1)c1ccc(N2C(=O)c3cccc4c(N5CCN(C)CC5)ccc(c34)C2=O)cc1)c1ccccc1	116%	62.4%	77.2%	66.9%	114%	89.5%	86.7%	86.3%	58%	54.3%	-9.19% (active)	83%	91.9%	56.6%	106%	69%	82.7%	97.9%	84.9%
CC1=C([Se]CC(OC(=O)[C@@H](CSSC(C)(C)C)NC(=O)OC(C)(C)C)C(=O)NC(C)(C)C)C(=O)c2ccccc2C1=O (some centres undefined)	7.82% (active)	-74.2% (active)	-73.3% (active)	15.4%	-96% (active)	-83% (active)	-52.1% (active)	-28.9% (active)	-21.6% (active)	15.8%	22%	-73.7% (active)	-75.8% (active)	-92.9% (active)	-100% (active)	8.36% (active)	-99.2% (active)	-11.2% (active)	-78.9% (active)
CCCCCCn1c(-c2ccc(C(=O)O/N=C(\N)c3ccc4c(c3)OCO4)cc2)nc(-c2ccccc2)c1-c1ccccc1	70.9%	-33.5% (active)	-7.53% (active)	-89.2% (active)	-9.77% (active)	-88.2% (active)	-21.3% (active)	37.2%	-34.4% (active)	0.83% (active)	-26.3% (active)	17.7%	43.2%	39.6%	98.7%	-68.5% (active)	32.4%	4.78% (active)	-52.8% (active)
COc1cc2cc(Oc3ccc(NC(=O)Nc4ccc(F)c(C(F)(F)F)c4)cc3)c(C)nc2cc1OCCN1CCOCC1	14.8%	16.2%	11.6%	30.1%	35.1%	9.37% (active)	25.8%	38.7%	5.44% (active)	0.0203% (active)	-15.2% (active)	13.8%	66.9%	27.3%	41.3%	32.7%	13%	65.8%	12%
O=c1c2cc(F)ccc2sc2c(N3CCCCC3)nc3ccccc3c12	115%	103%	99.1%	78.8%	109%	102%	101%	64.6%	110%	111%	121%	99.6%	98.4%	116%	103%	101%	110%	105%	101%
CCOC(=O)c1cn2ncnc(Oc3ccc(NC(=O)NCCN(CC)CC)c(Cl)c3)c2c1C	112%	77.2%	68.3%	57%	110%	88.2%	68.8%	90.3%	35.5%	49.2%	-26.6% (active)	81%	80.8%	90.3%	92.1%	87.3%	68.6%	77.7%	77.6%
CCCCn1c(=O)c(-c2cc(-c3ccc(Cl)cc3)nc(-c3ccc(Cl)cc3)c2)cc2ccc(Cl)cc21	123%	105%	98.8%	86.8%	115%	104%	91.6%	102%	100%	100%	98.1%	108%	94.1%	109%	99.6%	105%	112%	108%	95.9%
COc1ccc(C2NC(=O)C(C#N)c3c2sc2c(F)cccc32)c(OC)c1 (centres undefined)	65.1%	79.8%	73.8%	34%	90.1%	37.5%	21.4%	25.2%	71.9%	71.4%	13.9%	62.3%	98.9%	53.7%	50.8%	52.7%	13.8%	21.4%	16.7%
COc1ccc(C2C(C#N)=C(N)Oc3c2sc2c(C)cccc32)cc1 (centres undefined)	48.2%	42.3%	23.9%	33.9%	63.8%	28.3%	3.44% (active)	-5.44% (active)	8% (active)	12.9%	15.4%	22.6%	23.5%	50.1%	67.4%	23.3%	4.88% (active)	18.6%	4.33% (active)
COc1cc(OCc2cccc(-c3ccc(C(O)c4nccs4)cc3)c2C)cc(OC)c1CNCCNC(C)=O (centres undefined)	122%	97%	98.1%	89%	98.9%	101%	93.7%	88.2%	91.9%	94.9%	85.9%	96.1%	98.5%	91.8%	113%	103%	109%	105%	101%
Cc1cccc2c3c(sc12)C(c1ccc(Cl)cc1)C(C#N)=C(N)O3 (centres undefined)	45.7%	44.5%	25.2%	39%	71.7%	25.2%	8.51% (active)	-6.58% (active)	13.2%	11.9%	15.8%	22.2%	23.3%	58.4%	60.1%	23.8%	-17.3% (active)	15.9%	9.13% (active)
COc1ccc(C2C(N)=NNC2c2cccc(O)c2)cc1 (centres undefined)	87.6%	95.5%	96.4%	83.7%	122%	106%	88.7%	126%	105%	96.7%	81.2%	93.8%	107%	108%	98.9%	90.6%	106%	110%	99.1%
Cc1cccc2c1S/C(=C/c1ccc([N+](=O)[O-])cc1)C2=O	103%	103%	98.8%	80.4%	166%	102%	90.6%	59.8%	101%	94.5%	86.8%	105%	41.3%	112%	88.2%	82.7%	105%	99.7%	110%
COc1ccc2sc3c(NCCO)nc4ccccc4c3c(=O)c2c1	107%	70.3%	96.6%	79.4%	103%	98.1%	90.5%	48.7%	75.3%	89.3%	83.9%	92.1%	102%	114%	110%	113%	122%	95.4%	99.6%
COc1cccc2c(=O)c3c(sc12)c(NCCCN)nc1ccccc13	103%	63.6%	48.4%	27.7%	65.6%	29.4%	27.5%	25.2%	14.7%	8.43% (active)	-7.22% (active)	34.8%	77.9%	21.8%	64.7%	39.3%	39.1%	60%	46%
Cc1ccc(-c2nc(N3CCN(C(=O)Nc4ccc(Cl)c(C(F)(F)F)c4)CC3)c3ccccc3n2)cc1	96.5%	79.4%	74.8%	53.6%	93.7%	71.5%	53.6%	45.9%	65.8%	49.2%	75%	73.6%	86.9%	77.8%	81.7%	78.2%	74.8%	82.2%	69.1%
